PubChem BioAssay (NCI)
Compounds without any hit were thinned out: in the full panel of roughly 83,000, 20% have a hit.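 In brief: 96-well plates, 48 h treatment, single concentration, percent growth endpoint.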 Values without a mark were called inactive. Activity calls are given as the source filed them. Rule for the calls: active = growth percent below 10; inactive = the rest.

Legend:
Test in all cases: NCI-60 one-dose screen, 48 h (100 = growth as untreated, 0 = no growth, -100 = all killed)
Conditions in all cases: 10 µM unless noted
[1] = tested on: DU-145 prostate
[2] = tested on: K-562 leukemia
[3] = tested on: MALME-3M melanoma
[4] = tested on: MDA-MB-231 breast
[5] = tested on: RXF 393 renal
[6] = tested on: SF-268 CNS
[7] = tested on: SF-295 CNS
[8] = tested on: SF-539 CNS
[9] = tested on: UACC-257 melanoma
[10] = tested on: M14 melanoma
[11] = tested on: HCT-15 colon
[12] = tested on: HT29 colon
[13] = tested on: SNB-75 CNS
[14] = tested on: SNB-19 CNS
[15] = tested on: U251 CNS
[16] = tested on: PC-3 prostate
[17] = tested on: SK-MEL-5 melanoma
[18] = tested on: UACC-62 melanoma
[19] = tested on: LOX IMVI melanoma
[20] = tested on: SK-MEL-28 melanoma

O=S(=O)(NCCNc1nccc(-c2c(-c3ccc(F)c(O)c3)nc3sccn23)n1)c1ccc(O)cc1
growth [1]: 43.8%
growth [2]: 28.9%
growth [3]: 31%
growth [4]: 45.6%
growth [5]: 25.8%
growth [6]: 37%
growth [7]: 60.2%
growth [8]: 81.2%
growth [9]: 58.9%
growth [10]: 27.2%
growth [11]: 33.1%
growth [12]: 17%
growth [13]: 58.9%
growth [14]: 56.3%
growth [15]: 56.8%
growth [16]: 22.4%
growth [17]: 5.55% (active)
growth [18]: 17.4%
growth [19]: 32.2%
growth [20]: 55.2%

CCOC(=O)c1cc(C(=O)c2cc(OC)c(OC)c(OC)c2)n2ncccc12
growth [1]: 23.7%
growth [2]: 10.9%
growth [3]: 44.9%
growth [4]: 31.2%
growth [5]: -4.2% (active)
growth [6]: 47.7%
growth [7]: 13.6%
growth [8]: -12.3% (active)
growth [9]: 52.1%
growth [10]: 3.88% (active)
growth [11]: 24%
growth [12]: 3.66% (active)
growth [13]: 34%
growth [14]: 38.9%
growth [15]: 14.8%
growth [16]: 21.1%
growth [17]: 25.9%
growth [18]: 29.5%
growth [19]: 42.5%
growth [20]: 67.7%

COc1cc2nc3cc([N+](=O)[O-])ccc3c(NCCNCC(C)O)c2cc1OC (stereo not given)
growth [1]: -7.42% (active)
growth [2]: 0.179% (active)
growth [3]: -74.1% (active)
growth [4]: -39.5% (active)
growth [5]: -56% (active)
growth [6]: -15.4% (active)
growth [7]: 17.1%
growth [8]: -21.6% (active)
growth [9]: -56% (active)
growth [10]: -66.1% (active)
growth [11]: 23.4%
growth [12]: 2.64% (active)
growth [13]: -59.9% (active)
growth [14]: -10.4% (active)
growth [15]: -25.3% (active)
growth [16]: -38.6% (active)
growth [17]: -82.4% (active)
growth [18]: -56.8% (active)
growth [19]: -35.7% (active)
growth [20]: -20% (active)

CCOC(=O)c1c(NC(=O)c2ccc(Cl)cc2)sc2c(CN(C)C)c(O)ccc12
growth [1]: 82%
growth [2]: 8.81% (active)
growth [3]: 51.6%
growth [4]: 56.4%
growth [5]: 64.2%
growth [6]: 78.5%
growth [7]: 83.5%
growth [8]: 56.7%
growth [9]: 2.24% (active)
growth [10]: -18.4% (active)
growth [11]: -1.49% (active)
growth [12]: 23%
growth [13]: 79.2%
growth [14]: 79.5%
growth [15]: 54.4%
growth [16]: 72.9%
growth [17]: 87.4%
growth [18]: 103%
growth [19]: 60.6%
growth [20]: 73.8%

CCNCCNc1cc(C2CCCCC2)c(C#N)c2nc3ccccc3n12
growth [1]: 32.6%
growth [2]: -38.8% (active)
growth [3]: -72.4% (active)
growth [4]: -48.7% (active)
growth [5]: -81.1% (active)
growth [6]: 22.3%
growth [7]: -53.5% (active)
growth [8]: -88.8% (active)
growth [9]: -67.2% (active)
growth [10]: -66% (active)
growth [11]: 16.7%
growth [12]: -50% (active)
growth [13]: -26% (active)
growth [14]: 42.9%
growth [15]: -37.7% (active)
growth [16]: 40.2%
growth [17]: -55.1% (active)
growth [18]: -62% (active)
growth [19]: -94.8% (active)
growth [20]: -73.1% (active)

COc1ccc(C(O)c2cc3c(N)c(C(=O)Nc4cccc(Br)c4)sc3nc2C)cc1 (stereo not given)
growth [1]: 3.17% (active)
growth [2]: 9.61% (active)
growth [3]: 31.8%
growth [4]: 2.61% (active)
growth [5]: 28.2%
growth [6]: 6.77% (active)
growth [7]: 8.77% (active)
growth [8]: -19.9% (active)
growth [9]: 45.7%
growth [10]: 11.5%
growth [11]: 7.7% (active)
growth [12]: 8.32% (active)
growth [13]: 24.4%
growth [14]: 24.6%
growth [15]: 15.7%
growth [16]: 15.6%
growth [17]: -72.9% (active)
growth [18]: 13.5%
growth [19]: 15.5%
growth [20]: 50.7%

Cc1[nH]c(=O)[nH]c(=O)c1Br
growth [1]: 125%
growth [2]: 98.3%
growth [3]: 119%
growth [4]: 99.3%
growth [5]: 115%
growth [6]: 95.2%
growth [7]: 98.4%
growth [8]: 114%
growth [9]: 88.1%
growth [10]: 107%
growth [11]: 106%
growth [12]: 131%
growth [13]: 91.6%
growth [14]: 98%
growth [15]: 98.2%
growth [16]: 97.9%
growth [17]: 112%
growth [18]: 97.3%
growth [19]: 104%
growth [20]: 114%
